Measured values published in the supplement of paper PMC11001985.
Unmarked numbers belong to inactive results.

compound: C#CCNC(=O)CCSSCCC(=O)NCCc1ccc(C=O)c(C=O)c1; test: lysine labeling ratio R10:1 (500 µM / 50 µM probe), SILAC-ABPP in living cells; higher = lower intrinsic lysine reactivity toward the probe, active = 2 or less; settings: HeLa; probe concentrations 500 vs 50 µM
Summary of the method: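 The two probe levels, 50 µM and 500 µM, of an alkyne-tagged, disulfide-linked lysine probe were applied to living light and heavy SILAC HeLa cells in PBS at room temperature, and the labels were run in both forward and reverse orientation. Mixed lysates underwent biotin-azide click chemistry, trypsin digestion, neutravidin capture, DTT release and alkylation before LC-MS/MS on a TIMS-TOF Pro. R is the filtered median high-probe/low-probe MS1 peptide ratio for each lysine, summarised as the median over forward and reverse replicates. Nothing above 20 is reported; such values are set to 20.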

Chain of UniProt P10586 (P10586 whole entry): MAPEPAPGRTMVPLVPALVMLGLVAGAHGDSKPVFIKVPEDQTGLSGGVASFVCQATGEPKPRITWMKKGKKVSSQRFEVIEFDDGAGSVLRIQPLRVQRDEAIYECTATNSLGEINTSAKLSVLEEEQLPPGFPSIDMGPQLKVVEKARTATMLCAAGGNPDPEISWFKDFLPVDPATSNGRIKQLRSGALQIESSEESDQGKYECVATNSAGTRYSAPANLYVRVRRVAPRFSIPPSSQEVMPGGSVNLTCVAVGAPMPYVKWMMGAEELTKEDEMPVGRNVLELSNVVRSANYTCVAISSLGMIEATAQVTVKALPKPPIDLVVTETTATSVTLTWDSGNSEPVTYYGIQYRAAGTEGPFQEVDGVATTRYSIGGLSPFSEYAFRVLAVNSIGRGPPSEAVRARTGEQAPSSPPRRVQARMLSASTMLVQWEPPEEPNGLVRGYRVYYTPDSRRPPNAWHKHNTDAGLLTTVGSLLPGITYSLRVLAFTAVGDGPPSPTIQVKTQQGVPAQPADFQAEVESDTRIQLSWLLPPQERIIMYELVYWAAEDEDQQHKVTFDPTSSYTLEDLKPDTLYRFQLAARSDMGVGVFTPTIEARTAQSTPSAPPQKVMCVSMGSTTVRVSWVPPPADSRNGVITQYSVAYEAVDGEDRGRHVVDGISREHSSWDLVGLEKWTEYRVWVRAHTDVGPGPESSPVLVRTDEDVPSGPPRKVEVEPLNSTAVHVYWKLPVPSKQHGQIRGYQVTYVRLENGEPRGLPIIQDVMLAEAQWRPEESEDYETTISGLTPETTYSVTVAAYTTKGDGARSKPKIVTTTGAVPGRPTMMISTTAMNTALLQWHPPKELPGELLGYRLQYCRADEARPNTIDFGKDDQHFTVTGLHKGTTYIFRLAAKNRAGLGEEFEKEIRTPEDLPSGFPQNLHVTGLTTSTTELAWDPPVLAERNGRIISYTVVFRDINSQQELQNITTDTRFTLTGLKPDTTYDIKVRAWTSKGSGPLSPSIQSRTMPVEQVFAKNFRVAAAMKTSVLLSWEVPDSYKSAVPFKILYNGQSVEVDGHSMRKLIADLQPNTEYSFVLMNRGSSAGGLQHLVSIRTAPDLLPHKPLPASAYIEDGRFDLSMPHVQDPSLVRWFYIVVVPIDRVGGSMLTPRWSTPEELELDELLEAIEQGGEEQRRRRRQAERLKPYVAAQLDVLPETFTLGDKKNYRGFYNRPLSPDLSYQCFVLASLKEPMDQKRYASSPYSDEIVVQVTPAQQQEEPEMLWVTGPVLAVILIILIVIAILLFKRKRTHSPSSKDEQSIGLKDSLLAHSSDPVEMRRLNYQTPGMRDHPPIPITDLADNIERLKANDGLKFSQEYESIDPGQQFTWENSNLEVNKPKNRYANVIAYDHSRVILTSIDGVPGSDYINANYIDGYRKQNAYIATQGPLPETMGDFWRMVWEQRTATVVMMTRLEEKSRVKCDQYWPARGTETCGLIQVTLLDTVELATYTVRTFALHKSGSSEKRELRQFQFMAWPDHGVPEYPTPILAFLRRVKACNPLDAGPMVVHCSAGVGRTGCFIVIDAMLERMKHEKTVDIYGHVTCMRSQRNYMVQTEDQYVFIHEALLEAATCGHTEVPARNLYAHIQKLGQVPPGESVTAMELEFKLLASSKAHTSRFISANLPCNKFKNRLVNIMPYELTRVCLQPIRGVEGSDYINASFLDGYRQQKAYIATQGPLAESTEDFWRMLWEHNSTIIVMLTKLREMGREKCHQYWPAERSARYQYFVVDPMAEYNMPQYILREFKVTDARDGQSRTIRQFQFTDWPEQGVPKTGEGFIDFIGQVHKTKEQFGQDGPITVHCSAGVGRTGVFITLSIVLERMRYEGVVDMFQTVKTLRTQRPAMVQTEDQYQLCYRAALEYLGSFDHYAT
Chain of UniProt P02751 (P02751 whole entry): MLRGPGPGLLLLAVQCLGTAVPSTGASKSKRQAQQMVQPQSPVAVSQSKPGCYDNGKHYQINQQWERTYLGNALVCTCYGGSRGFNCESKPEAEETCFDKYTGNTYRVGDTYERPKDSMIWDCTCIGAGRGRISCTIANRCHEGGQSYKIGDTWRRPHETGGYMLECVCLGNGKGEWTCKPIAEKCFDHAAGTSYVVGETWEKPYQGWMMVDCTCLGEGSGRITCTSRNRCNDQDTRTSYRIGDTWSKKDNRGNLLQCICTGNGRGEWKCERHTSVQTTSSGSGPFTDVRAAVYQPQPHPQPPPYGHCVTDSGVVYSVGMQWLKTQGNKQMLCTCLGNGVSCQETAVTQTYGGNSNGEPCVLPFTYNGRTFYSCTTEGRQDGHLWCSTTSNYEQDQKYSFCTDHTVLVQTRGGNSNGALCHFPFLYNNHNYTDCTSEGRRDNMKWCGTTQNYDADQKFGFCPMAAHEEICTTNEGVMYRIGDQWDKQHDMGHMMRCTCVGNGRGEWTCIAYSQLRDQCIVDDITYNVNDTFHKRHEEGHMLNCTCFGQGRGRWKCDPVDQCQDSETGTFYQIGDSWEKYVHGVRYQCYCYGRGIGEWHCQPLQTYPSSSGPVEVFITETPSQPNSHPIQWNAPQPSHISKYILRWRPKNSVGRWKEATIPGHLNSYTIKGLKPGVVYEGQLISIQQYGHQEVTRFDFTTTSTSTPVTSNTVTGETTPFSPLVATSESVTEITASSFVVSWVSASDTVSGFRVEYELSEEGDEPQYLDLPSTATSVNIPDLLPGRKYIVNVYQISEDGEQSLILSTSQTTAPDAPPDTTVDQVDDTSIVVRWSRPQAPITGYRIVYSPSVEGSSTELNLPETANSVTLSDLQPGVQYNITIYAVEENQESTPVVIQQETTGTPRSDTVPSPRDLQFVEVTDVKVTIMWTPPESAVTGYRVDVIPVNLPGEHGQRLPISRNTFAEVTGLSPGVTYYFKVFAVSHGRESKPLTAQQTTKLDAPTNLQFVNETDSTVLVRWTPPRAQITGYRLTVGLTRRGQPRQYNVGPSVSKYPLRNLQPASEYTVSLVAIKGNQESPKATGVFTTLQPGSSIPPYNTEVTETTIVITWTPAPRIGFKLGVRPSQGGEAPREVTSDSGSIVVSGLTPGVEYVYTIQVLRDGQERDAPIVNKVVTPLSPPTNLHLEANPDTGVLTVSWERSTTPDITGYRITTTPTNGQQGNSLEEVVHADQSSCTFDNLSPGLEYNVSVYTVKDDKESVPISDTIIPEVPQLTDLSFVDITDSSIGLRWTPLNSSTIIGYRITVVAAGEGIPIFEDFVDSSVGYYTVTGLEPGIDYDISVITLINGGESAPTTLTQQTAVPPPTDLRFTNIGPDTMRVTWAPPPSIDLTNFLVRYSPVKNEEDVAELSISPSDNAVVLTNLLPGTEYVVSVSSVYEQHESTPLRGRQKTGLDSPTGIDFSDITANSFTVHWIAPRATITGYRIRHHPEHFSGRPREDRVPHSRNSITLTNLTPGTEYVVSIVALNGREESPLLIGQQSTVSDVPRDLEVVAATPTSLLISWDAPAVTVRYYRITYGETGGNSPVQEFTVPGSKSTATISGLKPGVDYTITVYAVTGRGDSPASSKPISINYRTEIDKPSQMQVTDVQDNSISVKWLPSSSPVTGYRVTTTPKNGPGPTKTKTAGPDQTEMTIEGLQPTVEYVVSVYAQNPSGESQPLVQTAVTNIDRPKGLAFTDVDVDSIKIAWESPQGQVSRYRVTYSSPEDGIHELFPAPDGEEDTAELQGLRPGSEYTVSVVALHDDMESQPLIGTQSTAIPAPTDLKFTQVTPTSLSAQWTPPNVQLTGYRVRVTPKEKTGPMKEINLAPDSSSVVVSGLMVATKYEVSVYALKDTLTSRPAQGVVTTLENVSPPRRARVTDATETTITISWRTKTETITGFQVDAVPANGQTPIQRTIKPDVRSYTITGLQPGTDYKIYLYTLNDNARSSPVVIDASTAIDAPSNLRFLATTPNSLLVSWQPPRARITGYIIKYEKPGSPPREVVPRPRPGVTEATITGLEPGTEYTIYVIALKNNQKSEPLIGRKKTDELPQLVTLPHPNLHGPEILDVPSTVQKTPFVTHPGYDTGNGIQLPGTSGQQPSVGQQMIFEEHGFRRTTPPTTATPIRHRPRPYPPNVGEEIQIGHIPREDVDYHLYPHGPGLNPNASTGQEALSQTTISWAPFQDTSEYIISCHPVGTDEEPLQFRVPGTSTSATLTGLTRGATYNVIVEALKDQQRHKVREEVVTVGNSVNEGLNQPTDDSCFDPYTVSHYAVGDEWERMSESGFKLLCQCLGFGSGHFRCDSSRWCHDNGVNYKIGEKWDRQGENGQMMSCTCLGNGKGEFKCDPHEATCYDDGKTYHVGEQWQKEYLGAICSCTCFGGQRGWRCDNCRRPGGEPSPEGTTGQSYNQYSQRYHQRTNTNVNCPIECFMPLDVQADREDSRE
Chain of UniProt P07355 (P07355 whole entry): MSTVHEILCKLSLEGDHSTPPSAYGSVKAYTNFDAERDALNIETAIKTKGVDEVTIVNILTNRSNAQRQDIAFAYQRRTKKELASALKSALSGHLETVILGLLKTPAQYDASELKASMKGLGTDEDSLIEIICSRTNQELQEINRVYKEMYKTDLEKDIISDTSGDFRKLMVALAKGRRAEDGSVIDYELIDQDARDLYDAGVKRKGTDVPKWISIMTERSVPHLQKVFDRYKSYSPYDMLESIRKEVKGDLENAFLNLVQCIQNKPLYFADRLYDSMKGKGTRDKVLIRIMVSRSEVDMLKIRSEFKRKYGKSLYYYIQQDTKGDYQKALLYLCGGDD
Chain of UniProt Q14165 (Q14165 whole entry): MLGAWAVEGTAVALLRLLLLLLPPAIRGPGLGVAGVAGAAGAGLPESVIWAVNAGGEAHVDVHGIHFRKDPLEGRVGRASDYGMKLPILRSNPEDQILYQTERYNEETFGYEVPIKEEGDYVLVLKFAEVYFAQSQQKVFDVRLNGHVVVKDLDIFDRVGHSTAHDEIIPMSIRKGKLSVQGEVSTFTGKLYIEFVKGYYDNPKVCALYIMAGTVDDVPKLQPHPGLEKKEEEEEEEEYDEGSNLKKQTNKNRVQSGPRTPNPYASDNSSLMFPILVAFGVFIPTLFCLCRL
Chain of UniProt P26447 (P26447 whole entry, looked up): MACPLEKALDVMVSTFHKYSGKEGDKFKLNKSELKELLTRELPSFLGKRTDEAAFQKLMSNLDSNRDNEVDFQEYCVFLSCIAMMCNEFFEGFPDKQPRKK

Target | lysine labeling ratio R10:1
COL5A1 (lysine site: K69) (UniProt P20908) | 2.04
HSPA8 (lysine site: K159) (UniProt P11142) | 5.07
MYH9 (lysine site: K202) (UniProt P35579) | 1.58 (active)
LMO7 (lysine site: K1456) (UniProt Q8WWI1) | 1.37 (active)
PTPRF (lysine site: K1103) (UniProt P10586) | 7.4
CACYBP (lysine site: K223) (UniProt Q9HB71) | 1.74 (active)
FN1 (lysine site: K1050) (UniProt P02751) | 1.47 (active)
THBS1 (lysine site: K300) (UniProt P07996) | 2.22
ROBO1 (lysine site: K282) (UniProt Q9Y6N7) | 2.01
CS (lysine site: K76) (UniProt O75390) | 5.03
NUMA1 (lysine site: K1625) (UniProt Q14980) | 3.65
LRP8 (lysine site: K567) (UniProt Q14114) | 1.53 (active)
MLEC (lysine site: K85) (UniProt Q14165) | 2.36
UniProt O60462 (lysine site: K499) | 1.47 (active)
INSR (lysine site: K511) (UniProt P06213) | 2.12
FN1 (lysine site: K2030) (UniProt P02751) | 0.807 (active)
UniProt P61160 (lysine site: K253) | 3.35
GNG12 (lysine site: K34) (UniProt Q9UBI6) | 2.84
PTPRF (lysine site: K61) (UniProt P10586) | 1.48 (active)
PTPRF (lysine site: K906) (UniProt P10586) | 4.94

Target | lysine labeling ratio R10:1
UniProt P60866 (lysine site: K8) | 2.33
UniProt Q8WXI7 (lysine site: K12467) | 5.1
SCARB1 (lysine site: K288) (UniProt Q8WTV0) | 0.704 (active)
TLN1 (lysine site: K1948) (UniProt Q9Y490) | 0.788 (active)
CALD1 (lysine site: K534) (UniProt Q05682) | 0.785 (active)
S100A4 (lysine site: K57) (UniProt P26447) | 3.85
MCAM (lysine site: K119) (UniProt P43121) | 11.1
PAICS (lysine site: K286) (UniProt P22234) | 1.42 (active)
VDAC1 (lysine site: K201) (UniProt P21796) | 3.77
ANXA1 (lysine site: K287) (UniProt P04083) | 2.78
UniProt P06576 (lysine site: K133) | 3.53
UniProt Q96JJ7 (lysine site: K119) | 3.06
TNFRSF1A (lysine site: K107) (UniProt P19438) | 1.07 (active)
LAMC1 (lysine site: K1566) (UniProt P11047) | 0.555 (active)
SERBP1 (lysine site: K76) (UniProt Q8NC51) | 1.17 (active)
DST (lysine site: K3977) (UniProt Q03001) | 1.83 (active)
RPL5 (lysine site: K27) (UniProt P46777) | 1.97 (active)
GANAB (lysine site: K48) (UniProt Q14697) | 3.47
ANXA2 (lysine site: K279) (UniProt P07355) | 5.78
DYNC1H1 (lysine site: K4406) (UniProt Q14204) | 3.65
